The nature of experiment [1]: qHTS of pediatric cancer cell lines to identify multiple opportunities for drug repurposing: Primary screen for LAN-5 cells (AID 1347100). Further: potency means the concentration at half of the fitted maximal effect. Put shortly:
(§1)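 Cells (500-1,000/well) rested 5 h, then received compounds for 48 h; metabolically active cells were measured by CellTiter-Glo luminescence. Final concentrations spanned up to 46 µM (MIPE, 11-point) or 0.59 nM-46 µM (NPC, 8-point) in primary screens, 11-point in follow-ups.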

The nature of experiment [2]: qHTS of pediatric cancer cell lines to identify multiple opportunities for drug repurposing: Primary screen for BT-12 cells (AID 1347101). Further: nearly all actives have a fitted effect of over 25% in size. Further: potency means the concentration at half of the fitted maximal effect. Put shortly:
as §1
(In general: Quantitative high-throughput screening tests each substance at several concentrations.)

A short description of experiment [3]: qHTS of pediatric cancer cell lines to identify multiple opportunities for drug repurposing: Primary screen for Rh18 cells (AID 1347102). Further: nearly all actives have a fitted effect of over 65% in size. Further: potency means the concentration at half of the fitted maximal effect. Put shortly: as §1
A short description of experiment [4]: qHTS of pediatric cancer cell lines to identify multiple opportunities for drug repurposing: Primary screen for MG 63 (6-TG R) cells (AID 1347105). Further: nearly all actives have a fitted effect of over 50% in size. Further: potency means the concentration at half of the fitted maximal effect. The method, boiled down:
(§2)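 ATP-based luminescence (CellTiter-Glo) quantifies viability after a 48-hour exposure. Compounds are dosed across 8 or 11 final concentrations; DMSO and 2.3 µM bortezomib serve as controls.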

Experiment [5] can be described thus: qHTS of pediatric cancer cell lines to identify multiple opportunities for drug repurposing: Primary screen for control Hh wild type fibroblast cells (AID 1347106). Further: nearly all actives have a fitted effect of over 55% in size. Further: potency means the concentration at half of the fitted maximal effect. Put shortly: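 Viability after 48 h compound treatment at 37C, 500-1,000 cells/well, read as ATP luminescence with CellTiter-Glo. Primary screens used 11-point (MIPE, 0.78 nM-46 µM) or 8-point (NPC, 0.59 nM-46 µM) final concentrations; follow-up screens used 11-point dilutions.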

The nature of experiment [6]: qHTS of pediatric cancer cell lines to identify multiple opportunities for drug repurposing: Primary screen for Rh30 cells (AID 1347107). Further: series mostly up to about 46 µM; nearly all actives have a fitted effect of over 75% in size. Put shortly: as §1
Experiment [7] in a line: qHTS of pediatric cancer cell lines to identify multiple opportunities for drug repurposing: Primary screen for OHS-50 cells (AID 1347103). Further: nearly all actives have a fitted effect of over 40% in size. Further: potency means the concentration at half of the fitted maximal effect. Put shortly:
as §1

Experiment [8] in a line: qHTS of pediatric cancer cell lines to identify multiple opportunities for drug repurposing: Primary screen for RD cells (AID 1347104). Further: nearly all actives have a fitted effect of over 55% in size. Further: potency means the concentration at half of the fitted maximal effect. The method, boiled down: as §2
Experiment [9] in a line: qHTS of pediatric cancer cell lines to identify multiple opportunities for drug repurposing: Primary screen for Rh41 cells (AID 1347108). Further: nearly all actives have a fitted effect of over 70% in size. Further: potency means the concentration at half of the fitted maximal effect. The method, boiled down: as §2
A short description of experiment [10]: qHTS of pediatric cancer cell lines to identify multiple opportunities for drug repurposing: Confirmatory screen for NB1643 cells (AID 1347109). Further: nearly all actives have a fitted effect of over 45% in size. Further: potency means the concentration at half of the fitted maximal effect. Put shortly: as §1
Experiment [11] is described as follows: qHTS of pediatric cancer cell lines to identify multiple opportunities for drug repurposing: Confirmatory screen for SK-N-MC cells (AID 1347111).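 Further: cells exposed to compound for 48 h before the readout; nearly all actives have a fitted effect of over 70% in size.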 Further: potency means the concentration at half of the fitted maximal effect. Put shortly: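 Seed 500-1,000 cells/well; rest 5 h at 37 degrees C. Pin-transfer compounds, 11-point titration. Incubate 48 h. Add CellTiter-Glo, 15 min RT, read luminescence.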
The nature of experiment [12]: qHTS of pediatric cancer cell lines to identify multiple opportunities for drug repurposing: Confirmatory screen for LAN-5 cells (AID 1347113). Further: nearly all actives have a fitted effect of over 65% in size. Further: potency means the concentration at half of the fitted maximal effect. Put shortly: as §1
Experiment [13] is described as follows: qHTS of pediatric cancer cell lines to identify multiple opportunities for drug repurposing: Confirmatory screen for DAOY cells (AID 1347114). Further: nearly all actives have a fitted effect of over 65% in size. Further: potency means the concentration at half of the fitted maximal effect. The method, boiled down: (§3)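 Viability measured as metabolically active cells via CellTiter-Glo luminescence following 48 hours of compound exposure, 11-point dilutions in confirmatory testing. 500-1,000 cells/well plated 5 hours before dosing; controls were DMSO and 2.3 µM bortezomib.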

The nature of experiment [14]: qHTS of pediatric cancer cell lines to identify multiple opportunities for drug repurposing: Confirmatory screen for NB-EBc1 cells (AID 1347115).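 Further: cells exposed to compound for 48 h before the viability read; nearly all actives have a fitted effect of over 45% in size.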 Further: potency means the concentration at half of the fitted maximal effect. The method, boiled down: as §1
The nature of experiment [15]: qHTS of pediatric cancer cell lines to identify multiple opportunities for drug repurposing: Confirmatory screen for SJ-GBM2 cells (AID 1347116). Further: nearly all actives have a fitted effect of over 60% in size. Further: potency means the concentration at half of the fitted maximal effect. Put shortly:
as §3

A short description of experiment [16]: qHTS of pediatric cancer cell lines to identify multiple opportunities for drug repurposing: Confirmatory screen for TC32 cells (AID 1347118).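 Further: cells exposed to compound for 48 h before the read; nearly all actives have a fitted effect of over 65% in size.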 Further: potency means the concentration at half of the fitted maximal effect. The method, boiled down:
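Luminescent CellTiter-Glo read-out of metabolically active TC32 cells after 48 h compound exposure. Primary: MIPE 11-point, 0.78 nM–46 µM; NPC 8-point, 0.59 nM–46 µM. Confirmatory: 11-point dilutions.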

A short description of experiment [17]: qHTS of pediatric cancer cell lines to identify multiple opportunities for drug repurposing: Confirmatory screen for MG 63 (6-TG R) cells (AID 1347119). Further: nearly all actives have a fitted effect of over 55% in size. Further: potency means the concentration at half of the fitted maximal effect. Put shortly:
as §1

Experiment [18] can be described thus: qHTS of pediatric cancer cell lines to identify multiple opportunities for drug repurposing: Confirmatory screen for A673 cells (AID 1347110). The method, boiled down: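 qHTS titration format: primary MIPE 0.78 nM-46 µM (11 pts), NPC 0.59 nM-46 µM; confirmation 11 pts. 48 h, CTG luminescence.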
Experiment [19] can be described thus: qHTS of pediatric cancer cell lines to identify multiple opportunities for drug repurposing: Confirmatory screen for BT-12 cells (AID 1347112). Further: nearly all actives have a fitted effect of over 55% in size. Further: potency means the concentration at half of the fitted maximal effect. The method, boiled down: as §1
Experiment [20] can be described thus: qHTS of pediatric cancer cell lines to identify multiple opportunities for drug repurposing: Confirmatory screen for BT-37 cells (AID 1347117). Further: nearly all actives have a fitted effect of over 55% in size. Further: potency means the concentration at half of the fitted maximal effect. Put shortly: as §1

The results in this text go back to PubChem BioAssay (NCATS).

“And” between values parts separate entries of the source, which are not always exact repeats. Equal values may be shown once. Records with an inconclusive call do not appear. The source made the active and inactive calls. The call rests on the fitted dose curve; in most records, active means well fitted curve in the direction sought with a large enough effect; inconclusive means small, poorly fitted or top-dose-only effect, or another doubt; inactive means no such curve, though single readings can be large; an effect the other way counts as inactive or inconclusive.

As to `Cc1ccc(-c2cc(C(F)(F)F)nn2-c2ccc(S(N)(=O)=O)cc2)cc1`, the Potency result in [1], in experiment [2], in experiment [3], in [4] and in experiment [5] was “inactive” throughout. Further, the result in experiment [6] was inactive.

For `O=C1N(c2ccccc2)c2ccccc2C1(Cc1ccncc1)Cc1ccncc1`, the Potency entry in [1], in [2], in experiment [3], in [7], in [8] and in experiment [4] was “inactive” each time. For the same compound, the Potency entry in experiment [5] and in [9] was “inactive” in each case. Besides, the call in experiment [6] was inactive.

On to `CC(C)(C)C(=O)Oc1ccc(S(=O)(=O)Nc2ccccc2C(=O)NCC(=O)O)cc1`, for which the Potency result in experiment [1], in experiment [2], in experiment [3], in experiment [7], in experiment [8] and in experiment [4] was “inactive” in each case. The Potency result in experiment [5] and in experiment [9] was “inactive” each time. Also, the outcome in experiment [6] was inactive.

For the compound `COc1ccccc1N1CCN(CC(O)COc2cccc3ccccc23)CC1` (centres undefined), the Potency entry in experiment [1], in experiment [2], in experiment [3], in experiment [8], in experiment [4] and in experiment [5] was “inactive” throughout. The Potency in experiment [7] was 15.5 µM (active). Besides, the result in experiment [6] was inactive.

For `C[C@](N)(Cc1ccc(O)c(O)c1)C(=O)O`, the Potency entry in experiment [1], in experiment [2], in experiment [3], in experiment [7], in [8] and in experiment [4] was “inactive” each time. Moreover, the Potency result in [5] and in [9] was “inactive” in each case. For the same compound, in experiment [6], the call was inactive.

With `O=C(C1CCCCC1)N1CC(=O)N2CCc3ccccc3C2C1` (centres undefined), the Potency result in [1], in [2], in experiment [3], in [7], in experiment [8] and in experiment [4] was “inactive” each time. In addition, the Potency entry in [5] and in [9] was “inactive” in each case. Further, in experiment [6], the compound was called inactive.

As to `COc1nc(C)nc(Cl)c1NC1=NCCN1`, the Potency result in experiment [1], in experiment [2], in experiment [3], in [7], in experiment [8] and in experiment [4] was “inactive” throughout. The Potency entry in experiment [5] and in experiment [9] was “inactive” throughout. For the same compound, in [6], the result was inactive.

With `CC[N+](CC)(CC)CCOc1cccc(OCC[N+](CC)(CC)CC)c1OCC[N+](CC)(CC)CC`, the Potency entry in [1], in experiment [2], in [3], in experiment [7], in experiment [8] and in experiment [4] was “inactive” throughout. Besides, the Potency result in experiment [5] and in experiment [9] was “inactive” in each case. Besides, the outcome in experiment [6] was inactive.

With `NCCS(=O)(=O)O`, the Potency result in [1], in experiment [2], in experiment [3], in experiment [7], in experiment [8] and in experiment [4] was “inactive” throughout. The Potency result in experiment [5] and in [9] was “inactive” each time. Besides, the call in experiment [6] was inactive.

As to `CN(C)C(=O)C(CCN1CCC(O)(c2ccc(Cl)cc2)CC1)(c1ccccc1)c1ccccc1`, the Potency in experiment [1] is 18700 nM (active); in [2] it was 19.3 µM (active) and 21.9 µM (active); in experiment [3], 20.9 µM (active); in experiment [7], 21.7 µM (active) and 19.5 µM (active); in experiment [8] it was 26.4 µM (active) and 26.6 µM (active); in [9] it was 18.7 µM (active) and 16.8 µM (active). Moreover, in experiment [5], the Potency entry is “inactive”.

Turning to `Clc1ccc2nsnc2c1NC1=NCCN1`, the Potency entry in experiment [1], in [2], in experiment [3], in experiment [7], in [8] and in experiment [4] was “inactive” in each case. Further, the Potency result in experiment [5], in experiment [9], in experiment [11], in experiment [12], in [13] and in experiment [14] was “inactive” throughout. Also, the Potency entry in experiment [15], in [16] and in [17] was “inactive” throughout. The call in experiment [6] was inactive. The Potency in experiment [10] was 26100 nM (active).

Consider `CC(C)Cc1ccc(C(C)C(=O)O)cc1` (centres undefined), for which the Potency result in experiment [1], in [2], in experiment [3], in experiment [7], in [8] and in experiment [4] was “inactive” in each case. Moreover, the Potency result in [5], in [9], in [10], in experiment [19], in [14] and in [20] was “inactive” throughout. For the same compound, the Potency entry in experiment [17] is “inactive”. The result in experiment [6] was inactive. Also, the Potency is 6570 nM (active) in experiment [18]; 3690 nM (active) in experiment [11]; 3690 nM (active) in [13]; 1310 nM (active) in experiment [15]; 3690 nM (active) in [16].

Turning to `Cc1cn([C@H]2C[C@H](N=[N+]=[N-])[C@@H](CO)O2)c(=O)[nH]c1=O`, the Potency entry in [1], in [2], in [3], in experiment [7], in experiment [8] and in experiment [4] was “inactive” in each case. Moreover, the Potency entry in experiment [5] and in experiment [9] was “inactive” in each case. Further, the outcome in [6] was inactive.

Regarding `O=C1c2c(O)ccc(O)c2C(=O)c2c(NCCNCCO)ccc(NCCNCCO)c21`, the Potency in [1] was 83.3 nM (active); in experiment [2] it was 1.72 µM (active) and 490 nM (active); in experiment [3], 2.09 µM (active) and 2.37 µM (active); in [7] it was 344 nM (active) and 49 nM (active); in [8] it was 4.69 µM (active) and 6.68 µM (active); in experiment [4], 372 nM (active). The Potency in experiment [5] was 13300 nM (active); in experiment [9], 4.18 µM (active) and 9.44 µM (active); in [10], 369 nM (active); in [18], 147 nM (active); in experiment [11], 208 nM (active); in [19], 1850 nM (active). The Potency was 165 nM (active) in experiment [12]; 7370 nM (active) in experiment [13]; 414 nM (active) in [14]; 2080 nM (active) in [15]; 261 nM (active) in experiment [20]; 131 nM (active) in [16]. In addition, the Potency in [17] is 414 nM (active).

Regarding `O=C(c1ccc(F)cc1)C1CCN(CCn2c(=O)[nH]c3ccccc3c2=O)CC1`, the Potency result in [1], in [2], in experiment [3], in [7], in [8] and in [4] was “inactive” in each case. The Potency result in [5] and in experiment [9] was “inactive” in each case. For the same compound, the compound was called inactive in experiment [6].

On to `CCC1(c2ccccc2)C(=O)NCNC1=O`, for which the Potency result in experiment [1], in [2], in experiment [3], in experiment [7], in [5] and in experiment [9] was “inactive” each time. Further, the Potency result in [19], in experiment [12], in [13], in [14], in [15] and in experiment [20] was “inactive” in each case. In experiment [17], the Potency entry is “inactive”. The result in experiment [6] was inactive.

Consider `Nc1c2c(nc3ccccc13)CCCC2`, for which the Potency entry in experiment [1], in experiment [2], in [3], in experiment [7], in experiment [8] and in experiment [4] was “inactive” each time. The Potency entry in experiment [5] and in experiment [9] was “inactive” each time. Moreover, the result in experiment [6] was inactive.

`CCOC(=O)Nc1ccc(NCc2ccc(F)cc2)nc1N`: the Potency entry in [1], in experiment [2], in experiment [3], in experiment [7], in experiment [8] and in experiment [4] was “inactive” throughout. In addition, the Potency entry in experiment [5] and in [9] was “inactive” in each case. The compound was classed as inactive in [6].
